“And” between values parts separate entries of the source, which are not always exact repeats. Equal values may be shown once. Records with an inconclusive call do not appear. Where a call stands in place of a potency, no number is given. A structure can be active in one record and inactive in another. The source made the active and inactive calls. Unless noted, the call rests on the fitted dose curve; in most records, active means well fitted curve in the direction sought with a large enough effect in the repeat runs; inconclusive means weak or mixed curves; inactive means no such curve, though single readings can be large; an effect the other way counts as inactive or inconclusive.
Tests used:
[1] = qHTS assay to identify small molecule antagonists of the sonic hedgehog signaling (Shh) pathway (AID 1259369; calls by dose curve; further: nearly all actives have a fitted effect of over 45% in size; further: potency means the concentration at half of the fitted maximal effect)
In short: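 Screening used 3T3Gli1-Luc cells at 2,000 per well, compounds delivered in DMSO, and conditioned medium as agonist stimulus; plates incubated 24hr at 37 C and 5% CO2 before a 30min luciferase step.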

[2] = target: Estrogen receptor beta (Homo sapiens) (UniProt Q92731); assay: qHTS assay to identify small molecule antagonists of the estrogen receptor beta (ER-beta) signaling pathway (AID 1259378; active means well fitted inhibition curve with a large enough effect in the signal ratio in the repeat runs, not every such curve was filed as active; the % refers to the signal ratio)
Estrogen receptor beta (Homo sapiens), sequence (Q92731 whole entry, looked up): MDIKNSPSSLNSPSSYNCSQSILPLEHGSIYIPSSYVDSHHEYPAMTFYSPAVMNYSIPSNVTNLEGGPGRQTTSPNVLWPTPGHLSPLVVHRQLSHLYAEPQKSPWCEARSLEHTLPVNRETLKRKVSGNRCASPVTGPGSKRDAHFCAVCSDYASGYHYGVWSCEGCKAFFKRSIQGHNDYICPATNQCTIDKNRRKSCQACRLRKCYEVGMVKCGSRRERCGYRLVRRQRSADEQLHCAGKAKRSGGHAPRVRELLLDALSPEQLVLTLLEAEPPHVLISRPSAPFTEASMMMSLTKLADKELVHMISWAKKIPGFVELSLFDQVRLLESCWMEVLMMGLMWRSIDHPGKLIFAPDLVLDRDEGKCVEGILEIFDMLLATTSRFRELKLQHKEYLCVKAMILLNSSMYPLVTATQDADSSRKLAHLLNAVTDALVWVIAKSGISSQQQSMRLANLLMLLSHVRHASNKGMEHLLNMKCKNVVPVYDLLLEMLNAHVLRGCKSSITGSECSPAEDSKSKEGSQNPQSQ
In short: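 Antagonist mode: compounds added to beta-lactamase reporter HEK293T ER-beta-UAS cells stimulated with E2 (1nM final), 16 hr at 37C. LiveBLAzer B/G FRET substrate, 2 hours room temperature, fluorescence read-out.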

[3] = qHTS assay to identify small molecule agonists of the androgen receptor (AR) signaling pathway in the presence of an antagonist - cell viability counter screen (AID 1259379); further: nearly all actives have a fitted effect of over 25% in size; further: potency means the concentration at half of the fitted maximal effect
In short: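 In MDA-kb2 cells (human breast carcinoma, MMTV-luciferase), compounds at 15 concentrations plus 3.0uM nilutamide; 16 hr, 37C, 0% CO2; CellTiter-Fluor fluorescence read for viability.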

[4] = qHTS assay to identify small molecule antagonists of the estrogen receptor beta (ER-beta) signaling pathway - cell viability counter screen (AID 1259382); further: nearly all actives have a fitted effect of over 55% in size; further: potency means the concentration at half of the fitted maximal effect
In short: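 Tox21 10K library tested in qHTS format on ER-beta-bla HEK293T cells stimulated with 1nM E2; 16 hr treatment at 37C. Same-well CellTiter-Glo luminescence served as the cell viability measure.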

[5] = target: Estrogen receptor (Homo sapiens) (UniProt P03372); assay: qHTS assay to identify small molecule agonists of the estrogen receptor alpha (ER-alpha) signaling pathway in the presence of an antagonist (AID 1259383; calls by dose curve; further: top concentration of the series differs between compounds; nearly all actives have a fitted effect of over 15% in size)
Estrogen receptor (Homo sapiens), sequence (P03372 whole entry, looked up): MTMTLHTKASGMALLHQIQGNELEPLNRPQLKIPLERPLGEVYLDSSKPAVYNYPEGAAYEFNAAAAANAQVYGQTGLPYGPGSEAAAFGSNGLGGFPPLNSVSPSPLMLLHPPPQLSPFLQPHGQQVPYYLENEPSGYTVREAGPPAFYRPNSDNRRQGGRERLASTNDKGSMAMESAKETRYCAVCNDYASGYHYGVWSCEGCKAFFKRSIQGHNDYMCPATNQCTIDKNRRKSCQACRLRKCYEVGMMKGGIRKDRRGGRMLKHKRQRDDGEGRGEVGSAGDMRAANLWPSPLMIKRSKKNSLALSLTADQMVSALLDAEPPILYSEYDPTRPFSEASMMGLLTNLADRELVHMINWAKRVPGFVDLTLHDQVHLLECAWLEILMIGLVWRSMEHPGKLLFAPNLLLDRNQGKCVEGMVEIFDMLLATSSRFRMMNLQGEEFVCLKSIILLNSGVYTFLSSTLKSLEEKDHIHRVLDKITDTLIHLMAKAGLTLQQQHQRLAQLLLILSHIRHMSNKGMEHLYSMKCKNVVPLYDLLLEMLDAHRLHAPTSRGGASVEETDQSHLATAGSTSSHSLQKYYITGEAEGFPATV
In short: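 In VM7Luc4E2 cells, 4,000 per well, compounds at 15 concentrations were co-incubated 22hr at 37C with 10.0nM final ICI-182,780. Luminescence from the stably transfected 4×ERE-luciferase reporter was recorded 30min after ONE-Glo addition.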

[6] = qHTS assay to identify small molecule agonists or antagonists of the thyroid stimulating hormone receptor (TSHR) signaling pathway - wild type cell line counter screen (AID 1259384; calls by dose curve)
In short: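 Counter screen in untransfected Hek293: compounds (15-point titration, triplicate) plus phosphodiesterase inhibitor Ro20-1724 added after 18 h plating; 30 min RT. Intracellular cAMP via competitive d2/cryptate immunoassay, 1 h incubation.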

[7] = target: Thyrotropin receptor (Homo sapiens) (UniProt P16473); assay: qHTS assay to identify small molecule antagonists of the thyroid stimulating hormone receptor (TSHR) signaling pathway (AID 1259385; calls by dose curve; further: nearly all actives have a fitted effect of over 20% in size)
Thyrotropin receptor (Homo sapiens), sequence (P16473 whole entry, looked up): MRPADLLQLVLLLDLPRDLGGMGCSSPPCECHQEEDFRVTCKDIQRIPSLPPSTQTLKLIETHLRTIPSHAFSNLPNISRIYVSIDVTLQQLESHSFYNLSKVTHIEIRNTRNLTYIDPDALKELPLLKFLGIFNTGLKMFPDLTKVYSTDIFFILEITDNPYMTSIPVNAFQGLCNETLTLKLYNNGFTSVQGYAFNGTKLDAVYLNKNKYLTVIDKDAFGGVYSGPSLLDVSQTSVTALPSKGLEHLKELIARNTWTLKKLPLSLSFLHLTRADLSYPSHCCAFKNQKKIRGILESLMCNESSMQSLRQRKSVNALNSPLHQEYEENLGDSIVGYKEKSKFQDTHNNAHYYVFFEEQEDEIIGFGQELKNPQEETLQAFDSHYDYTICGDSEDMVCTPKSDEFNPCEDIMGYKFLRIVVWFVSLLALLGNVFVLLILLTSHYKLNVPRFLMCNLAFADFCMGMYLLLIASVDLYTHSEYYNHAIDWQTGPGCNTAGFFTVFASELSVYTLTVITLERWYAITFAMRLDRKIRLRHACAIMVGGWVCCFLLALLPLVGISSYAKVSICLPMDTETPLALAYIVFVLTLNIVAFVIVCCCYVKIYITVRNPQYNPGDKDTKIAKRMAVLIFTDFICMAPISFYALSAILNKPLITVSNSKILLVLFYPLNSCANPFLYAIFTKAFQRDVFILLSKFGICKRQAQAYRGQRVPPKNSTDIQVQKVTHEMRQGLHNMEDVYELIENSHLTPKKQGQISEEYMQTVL
In short: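 Antagonist mode: compound-treated TSHR-expressing HEK293 cells were stimulated with 1.5 ng/mL TSH (final) in presence of Ro20-1724 for 30 min at RT. HTRF cAMP detection after 1 h; each compound tested at 15 concentrations, triplicate.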

[8] = qHTS assay to identify small molecule agonists of the estrogen receptor alpha (ER-alpha) signaling pathway in the presence of an antagonist - cell viability counter screen (AID 1259386);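 further: cells exposed to compounds for 22 h at 37 °C before the viability read; nearly all actives have a fitted effect of over 30% in size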; further: potency means the concentration at half of the fitted maximal effect
In short: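 Fluorescent CellTiter-Fluor viability signal from VM7Luc4E2 cells, with the reagent added during the final hour of a 22hr compound exposure at 37C in the presence of 10.0nM ICI-182,780.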

[9] = target: Progesterone receptor (Homo sapiens) (UniProt P06401); assay: qHTS assay to identify small molecule agonists of the progesterone receptor (PR) signaling pathway (AID 1346784; calls by dose curve; further: nearly all actives have a fitted effect of over 30% in size)
Progesterone receptor (Homo sapiens), sequence (P06401 whole entry, looked up): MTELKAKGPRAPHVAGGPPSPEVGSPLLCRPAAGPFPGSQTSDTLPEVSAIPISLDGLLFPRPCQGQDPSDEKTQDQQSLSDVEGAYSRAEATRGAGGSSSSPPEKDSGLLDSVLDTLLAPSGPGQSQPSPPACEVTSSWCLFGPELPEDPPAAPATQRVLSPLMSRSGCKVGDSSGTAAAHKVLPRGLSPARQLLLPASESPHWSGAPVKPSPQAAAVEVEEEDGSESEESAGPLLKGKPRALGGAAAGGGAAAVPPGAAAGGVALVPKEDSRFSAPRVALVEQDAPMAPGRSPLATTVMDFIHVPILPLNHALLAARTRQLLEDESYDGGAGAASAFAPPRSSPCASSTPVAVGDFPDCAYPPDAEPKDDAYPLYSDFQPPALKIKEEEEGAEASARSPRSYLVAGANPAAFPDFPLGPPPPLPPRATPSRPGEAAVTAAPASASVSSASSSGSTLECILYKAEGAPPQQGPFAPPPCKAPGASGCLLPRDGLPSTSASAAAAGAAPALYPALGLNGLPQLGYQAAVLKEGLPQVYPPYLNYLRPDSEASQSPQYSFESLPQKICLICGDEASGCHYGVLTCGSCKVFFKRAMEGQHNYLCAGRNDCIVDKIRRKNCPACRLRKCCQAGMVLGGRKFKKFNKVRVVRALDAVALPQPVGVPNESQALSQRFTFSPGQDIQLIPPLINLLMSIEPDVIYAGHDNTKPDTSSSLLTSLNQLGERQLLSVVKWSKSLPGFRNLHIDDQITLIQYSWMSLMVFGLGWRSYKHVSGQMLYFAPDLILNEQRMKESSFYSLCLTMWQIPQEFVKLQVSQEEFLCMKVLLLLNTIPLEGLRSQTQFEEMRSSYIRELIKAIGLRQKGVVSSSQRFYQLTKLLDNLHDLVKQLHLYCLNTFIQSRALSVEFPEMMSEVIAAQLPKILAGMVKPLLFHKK
In short: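 Seed PR-UAS-bla HEK 293T cells (2% charcoal-stripped FBS), incubate 6 hr at 37C; add compounds in DMSO, 16 hr at 37C; add LiveBLAzer B/G substrate, 2 hr RT; read fluorescence intensity.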

[10] = qHTS assay to identify small molecule antagonists of the progesterone receptor (PR) signaling pathway - cell viability counter screen (AID 1346798); further: nearly all actives have a fitted effect of over 50% in size; further: potency means the concentration at half of the fitted maximal effect
In short: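 Measures cytotoxicity in parallel with the PR antagonist reporter read: HEK293T PR-UAS-bla cells get compound and R5020 for 16 hr, and remaining viable cells are quantified by CellTiter-Glo luminescence.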

[11] = qHTS assay to identify small molecule agonists of the progesterone receptor (PR) signaling pathway - cell viability counter screen (AID 1346799; calls by dose curve; further: nearly all actives have a fitted effect of over 45% in size; further: potency means the concentration at half of the fitted maximal effect)
In short: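 Using the same plates as the PR reporter screen, HEK293T PR-UAS-bla cells received compounds for 16 hr at 37C and were then lysed with CellTiter-Glo; luminescence was read 30 min later at room temperature.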

[12] = qHTS assay to identify small molecule antagonists of the TGF-beta/Smad signaling pathway - cell viability counter screen (AID 1346824); further: nearly all actives have a fitted effect of over 50% in size
In short: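 Cytotoxicity counter-screen run in the same wells as the beta-lactamase Smad reporter read: CellTiter-Glo luminescence after 30 min at room temperature. HEK 293T SBE-bla cells had 5 hr compound exposure at 37 C with TGF-beta1 (0.25 ng/mL stock).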

[13] = qHTS assay to identify small molecule agonists of the TGF-beta/Smad signaling pathway - cell viability counter screen (AID 1346829); further: nearly all actives have a fitted effect of over 45% in size; further: potency means the concentration at half of the fitted maximal effect
In short: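 Luminescence from CellTiter-Glo, read after a 30 min room-temperature incubation, gives cell viability of SBE-bla HEK 293T cells treated 5 hr with compounds at 37 C.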

[14] = qHTS assay to identify small molecule agonists of the TGF-beta/Smad signaling pathway (AID 1346859; active means well fitted activation curve with a large enough effect in the signal ratio in the repeat runs, not every such curve was filed as active; the % refers to the signal ratio; further: series mostly up to about 77 µM)
In short: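 Beta-lactamase reporter activity downstream of Smad binding elements was measured in stably transfected HEK 293T cells; compounds were incubated for 5 hr, substrate for 2 hr at room temperature.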

[15] = target: Estrogen receptor beta (Homo sapiens) (UniProt Q92731); assay: qHTS assay to identify small molecule agonists of the estrogen receptor beta (ER-beta) signaling pathway (AID 1259377; active means well fitted activation curve with a large enough effect in the signal ratio in the repeat runs, not every such curve was filed as active; the % refers to the signal ratio)
In short: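 Screening used GripTite ER-beta-UAS-bla cells held in 2% charcoal-stripped FBS medium. After overnight (16 hr) compound incubation at 37C, beta-lactamase activity was detected with a FRET substrate by fluorescence.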

[16] = qHTS assay to identify small molecule agonists of the estrogen receptor beta (ER-beta) signaling pathway - cell viability counter screen (AID 1259380); further: nearly all actives have a fitted effect of over 30% in size; further: potency means the concentration at half of the fitted maximal effect
In short: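 Viability of ER-beta-UAS-bla HEK293T cells was determined by CellTiter-Glo luminescence following 16 hr treatment with test compounds at 37C.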

[17] = target: Thyrotropin-releasing hormone receptor (Homo sapiens) (UniProt P34981); assay: qHTS assay to identify small molecule antagonists of the thyrotropin-releasing hormone receptor (TRHR) signaling pathway (AID 1346877; active means well fitted inhibition curve with a large enough effect in the repeat runs, not every such curve was filed as active; further: series mostly up to about 51 µM)
Thyrotropin-releasing hormone receptor (Homo sapiens), sequence (P34981 whole entry, looked up): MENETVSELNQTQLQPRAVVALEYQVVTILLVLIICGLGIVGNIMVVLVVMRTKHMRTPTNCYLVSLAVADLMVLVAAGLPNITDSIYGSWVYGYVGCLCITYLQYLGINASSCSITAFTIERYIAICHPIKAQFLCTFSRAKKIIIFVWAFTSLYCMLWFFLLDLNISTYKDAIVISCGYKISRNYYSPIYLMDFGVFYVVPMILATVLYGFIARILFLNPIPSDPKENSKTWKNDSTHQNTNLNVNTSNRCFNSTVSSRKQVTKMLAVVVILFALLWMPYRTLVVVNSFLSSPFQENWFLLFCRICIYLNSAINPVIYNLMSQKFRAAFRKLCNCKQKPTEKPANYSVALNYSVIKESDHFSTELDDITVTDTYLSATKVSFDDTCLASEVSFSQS
In short: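 In this cell-based calcium flux format, HEK293 cells expressing TRHR received test compound for 5 min before the agonist TRH (1 nM final). Dye loading lasted 2 h at 37 °C.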

[18] = target: Thyrotropin-releasing hormone receptor (Homo sapiens) (UniProt P34981); assay: qHTS assay to identify small molecule agonists of the thyrotropin-releasing hormone receptor (TRHR) signaling pathway (AID 1346891; calls by dose curve; further: series mostly up to about 58 µM)
In short: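 Overnight-plated (18 h, 37 °C, 5% CO2) TRHR-Hek293 cells; 2 h calcium dye at 37 °C; compound in DMSO; 3-min kinetic fluorescence read.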

[19] = target: Progesterone receptor (Homo sapiens) (UniProt P06401); assay: qHTS assay to identify small molecule antagonists of the progesterone receptor (PR) signaling pathway (AID 1346795; active means well fitted inhibition curve with a large enough effect in the signal ratio in the repeat runs, not every such curve was filed as active; the % refers to the signal ratio)
In short: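 Screening used a GripTite HEK293T line with PR-responsive UAS-beta-lactamase. Cells were challenged with compound in the presence of 1 nM R5020 final for 16 hr at 37C; B/G FRET substrate, 2 hr room temperature, fluorescence.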

[20] = target: Androgen receptor (Homo sapiens) (UniProt P10275); assay: qHTS assay to identify small molecule agonists of the androgen receptor (AR) signaling pathway in the presence of an antagonist (AID 1259381; calls by dose curve; further: nearly all actives have a fitted effect of over 15% in size)
Androgen receptor (Homo sapiens), sequence (P10275 whole entry, looked up): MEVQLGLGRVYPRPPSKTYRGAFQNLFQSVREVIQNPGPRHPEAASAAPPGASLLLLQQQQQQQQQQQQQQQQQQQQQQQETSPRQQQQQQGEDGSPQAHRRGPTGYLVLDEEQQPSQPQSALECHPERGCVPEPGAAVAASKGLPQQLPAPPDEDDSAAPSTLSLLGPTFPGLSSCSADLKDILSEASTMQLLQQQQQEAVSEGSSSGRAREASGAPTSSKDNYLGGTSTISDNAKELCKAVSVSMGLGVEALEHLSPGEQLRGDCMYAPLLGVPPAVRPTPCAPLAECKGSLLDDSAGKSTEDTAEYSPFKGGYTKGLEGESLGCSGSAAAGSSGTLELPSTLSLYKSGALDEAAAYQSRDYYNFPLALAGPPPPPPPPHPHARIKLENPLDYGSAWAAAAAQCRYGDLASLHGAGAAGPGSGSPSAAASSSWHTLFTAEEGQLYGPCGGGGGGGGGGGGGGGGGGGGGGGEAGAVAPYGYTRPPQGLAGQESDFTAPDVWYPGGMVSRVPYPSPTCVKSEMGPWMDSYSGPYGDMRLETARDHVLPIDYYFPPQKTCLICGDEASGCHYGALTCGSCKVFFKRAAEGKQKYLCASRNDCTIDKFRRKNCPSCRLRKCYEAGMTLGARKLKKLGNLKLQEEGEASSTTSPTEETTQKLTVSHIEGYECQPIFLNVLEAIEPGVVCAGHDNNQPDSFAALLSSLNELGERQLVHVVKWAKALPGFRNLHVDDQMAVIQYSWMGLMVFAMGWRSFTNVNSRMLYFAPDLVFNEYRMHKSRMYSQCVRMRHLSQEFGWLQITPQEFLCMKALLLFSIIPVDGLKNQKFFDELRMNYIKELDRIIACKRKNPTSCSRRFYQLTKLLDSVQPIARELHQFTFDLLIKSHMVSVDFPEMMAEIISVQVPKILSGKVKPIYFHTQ
In short: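 Here, 15-concentration compound series were pin-transferred onto MDA-kb2 MMTV-luciferase cells already dosed with nilutamide (3.0uM final). After 16hr at 37C, ONE-Glo was added and luminescence read 30min later at room temperature.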

Row | Structure (SMILES) | Potency [1] | Potency [2] | Potency [3] | Potency [4] | Potency [5] | outcome [6] | Potency [7] | Potency [8] | Potency [9] | Potency [10] | Potency [11] | Potency [12] | Potency [13] | outcome [14] | Potency [15] | Potency [16] | Potency [17] | outcome [18] | Potency [19] | Potency [20]
1 | NNCCO | inactive | inactive | inactive | inactive | inactive | inactive | inactive | inactive | inactive | inactive | inactive | inactive | inactive | inactive |  |  |  |  |  | 
2 | CN(C)c1ccc(N=O)cc1 | 15.4 µM (active) |  | 43.4 µM (active) and 43.3 µM (active) |  | inactive |  |  | 68.8 µM (active) and 61.1 µM (active) |  | 38.7 µM (active) and 48.6 µM (active) | inactive | inactive | inactive | inactive | inactive | 3.87 µM (active) and 15.4 µM (active) | inactive | inactive |  | 
3 | CCSCc1ccccc1OC(=O)NC | inactive |  | inactive | inactive | inactive | inactive | inactive | inactive | inactive | inactive | inactive | inactive | inactive | inactive | inactive | inactive | inactive | inactive | inactive | 
4 | C[C@@H]1C[C@@H]([C@H](O)CC2CC(=O)NC(=O)C2)C(=O)[C@@H](C)C1 | 12.1 nM (active) and 48.6 nM (active) and 150 nM (active) |  | inactive | inactive |  | inactive | inactive | inactive | inactive | inactive | inactive | inactive | inactive | inactive | inactive |  | inactive | inactive |  | 
5 | CC(=O)NNc1ccccc1 | inactive |  | inactive |  |  | inactive |  | inactive | inactive | 30.4 µM (active) |  | inactive | inactive | inactive | inactive |  |  |  |  | inactive
6 | CN1C(=O)CN=C(c2ccccc2)c2cc([N+](=O)[O-])ccc21 | inactive |  | inactive | inactive | inactive | inactive | inactive | inactive | inactive | inactive | inactive | inactive | inactive | inactive |  | inactive | inactive | inactive | inactive | inactive
7 | O=CC=O | inactive | inactive | inactive | inactive | inactive | inactive | inactive | inactive | inactive | inactive | inactive | inactive | inactive | inactive |  | inactive |  |  | inactive | inactive
8 | COc1cc(CC#N)cc(OC)c1OC | inactive |  | inactive | inactive | inactive | inactive | inactive | inactive | inactive | inactive | inactive | inactive | inactive | inactive | inactive |  | inactive | inactive | inactive | inactive
9 | c1ccc2c(c1)-c1cccc3cccc-2c13 | inactive | inactive |  | inactive |  | inactive | inactive | inactive | inactive | inactive | inactive | inactive | inactive | inactive | inactive |  |  |  |  | 
10 | O=C(O)c1ccc(=O)[nH]c1 | inactive |  | inactive | inactive | inactive | inactive | inactive | inactive | inactive | inactive | inactive | inactive | inactive | inactive |  | inactive | inactive | inactive | inactive | inactive
11 | CC(Cl)C(=O)O (stereo not drawn) | inactive |  | inactive | inactive |  | inactive | inactive | inactive | inactive | inactive | inactive | inactive | inactive | inactive |  | inactive | inactive | inactive | inactive | inactive
12 | C=CCOCC1CO1 (stereo not drawn) | inactive |  | inactive | inactive | inactive | inactive | inactive | inactive | inactive |  | inactive | inactive | inactive | inactive |  | inactive | inactive | inactive | inactive | 
13 | C=CC(=O)OCC | inactive |  | inactive | inactive | inactive | inactive | inactive | inactive | inactive | inactive | inactive |  | inactive | inactive |  |  | inactive | inactive | inactive | 
14 | CC(C)(C)CC(C)(C)c1ccc(O)cc1 | 15.4 µM (active) |  | inactive | 57.7 µM (active) and 33.5 µM (active) |  | inactive | inactive | inactive | inactive | 54.5 µM (active) | 48.6 µM (active) |  | 43.6 µM (active) and inactive | inactive |  | 30.6 µM (active) and 33.5 µM (active) | inactive | inactive |  | inactive

Reference: PubChem BioAssay (Tox21)
